Data reported in PubChem BioAssay (NCI).
About 83,000 compounds went through this panel and 20% of them were active in at least one assay; those are over-represented in the sample as a whole.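 Percent growth is the endpoint: 0 to 100 indicates growth inhibition (40 means 60% inhibition), 0 means no net growth, and negative values indicate cell death.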 Activity calls are given as the source filed them. The calls were made as follows: active = growth percent below 10; inactive = the rest.

How the values were obtained:
Assay in all cases: NCI-60 one-dose screen, 48 h (100 = growth as untreated, 0 = no growth, -100 = all killed)
Conditions in all cases: 10 µM unless noted
HCT-15 colon = system: HCT-15 colon
HT29 colon = system: HT29 colon
SNB-75 CNS = system: SNB-75 CNS
SNB-19 CNS = system: SNB-19 CNS
U251 CNS = system: U251 CNS
PC-3 prostate = system: PC-3 prostate
SK-MEL-5 melanoma = system: SK-MEL-5 melanoma
UACC-62 melanoma = system: UACC-62 melanoma
SK-MEL-28 melanoma = system: SK-MEL-28 melanoma
SK-MEL-2 melanoma = system: SK-MEL-2 melanoma
EKVX NSCLC = system: EKVX NSCLC
SN12C renal = system: SN12C renal
UO-31 renal = system: UO-31 renal
TK-10 renal = system: TK-10 renal
ACHN renal = system: ACHN renal
CAKI-1 renal = system: CAKI-1 renal
A498 renal = system: A498 renal
CCRF-CEM leukemia = system: CCRF-CEM leukemia
MOLT-4 leukemia = system: MOLT-4 leukemia

Measured: growth

O=C1C(=O)N(CCCCn2cc(-c3ccccc3)nn2)c2ccccc21
inactive: HCT-15 colon 105% | HT29 colon 112% | SNB-75 CNS 95% | SNB-19 CNS 99.7% | U251 CNS 107% | PC-3 prostate 94.3% | SK-MEL-5 melanoma 100% | UACC-62 melanoma 95.7% | SK-MEL-28 melanoma 113% | SK-MEL-2 melanoma 122% | EKVX NSCLC 93.9% | SN12C renal 94.3% | UO-31 renal 75.3% | TK-10 renal 136% | ACHN renal 103% | CAKI-1 renal 92% | A498 renal 110% | CCRF-CEM leukemia 97.2% | MOLT-4 leukemia 101%

Cc1nn(-c2ccc(Cl)cc2)c(=O)n1CCn1cnc2ccccc21
inactive: HCT-15 colon 104% | HT29 colon 102% | SNB-75 CNS 106% | SNB-19 CNS 113% | U251 CNS 101% | PC-3 prostate 104% | SK-MEL-5 melanoma 113% | UACC-62 melanoma 101% | SK-MEL-28 melanoma 114% | SK-MEL-2 melanoma 109% | EKVX NSCLC 102% | SN12C renal 105% | UO-31 renal 90.8% | TK-10 renal 108% | ACHN renal 109% | CAKI-1 renal 95.8% | A498 renal 95.6% | CCRF-CEM leukemia 106% | MOLT-4 leukemia 100%

Cn1cc(-c2csc(-c3cn(C(=O)OC(C)(C)C)c4ccccc34)n2)c2cccnc21
inactive: HCT-15 colon 52.4% | HT29 colon 13% | SNB-75 CNS 57.7% | SNB-19 CNS 83.3% | U251 CNS 61.7% | PC-3 prostate 48.5% | SK-MEL-5 melanoma 64% | UACC-62 melanoma 62.1% | SK-MEL-28 melanoma 79.2% | SK-MEL-2 melanoma 66.3% | EKVX NSCLC 72.3% | SN12C renal 87.6% | UO-31 renal 73.7% | TK-10 renal 102% | ACHN renal 77.5% | CAKI-1 renal 58.7% | A498 renal 79.7% | CCRF-CEM leukemia 56.8% | MOLT-4 leukemia 50%

COC(=O)[C@]12CC[C@@H](C(C)=O)[C@@H]1[C@H]1CC[C@@H]3[C@@]4(C)C/C(=C/c5cccnc5)C(=O)C(C)(C)[C@@H]4CC[C@@]3(C)[C@]1(C)CC2
active: CCRF-CEM leukemia 7.57% | MOLT-4 leukemia 5.47%
inactive: HCT-15 colon 23.2% | HT29 colon 16.5% | SNB-75 CNS 110% | SNB-19 CNS 67.7% | U251 CNS 56.6% | PC-3 prostate 24.4% | SK-MEL-5 melanoma 39.8% | UACC-62 melanoma 34.5% | SK-MEL-28 melanoma 31.5% | SK-MEL-2 melanoma 68.1% | EKVX NSCLC 85.8% | SN12C renal 57.7% | UO-31 renal 56.6% | TK-10 renal 133% | ACHN renal 32.5% | CAKI-1 renal 51% | A498 renal 80.6%

CCN1CCN(C(=O)[C@]23CCC(C)(C)C[C@@H]2C2=CC[C@@H]4[C@@]5(C)C/C(=C/c6ccncc6)C(=O)C(C)(C)[C@@H]5CC[C@@]4(C)[C@]2(C)CC3)CC1
inactive: SNB-75 CNS 25% | EKVX NSCLC 15.3% | TK-10 renal 32.3% | CAKI-1 renal 23.2%
active: HCT-15 colon -63.9% | HT29 colon -39.8% | SNB-19 CNS -16.1% | U251 CNS -77.2% | PC-3 prostate -5% | SK-MEL-5 melanoma -98.8% | UACC-62 melanoma -86% | SK-MEL-28 melanoma -82.5% | SK-MEL-2 melanoma -30.8% | SN12C renal -70.1% | UO-31 renal -92.7% | ACHN renal 3.29% | A498 renal -22.6% | CCRF-CEM leukemia 3.73% | MOLT-4 leukemia -12.2%

Cc1ccc(NC2CC(=O)N(c3c(C)cc(C)cc3C)C2=O)c(C)c1 (stereo not given)
inactive: HCT-15 colon 105% | HT29 colon 106% | SNB-75 CNS 105% | SNB-19 CNS 92.6% | U251 CNS 95.8% | PC-3 prostate 95.3% | SK-MEL-5 melanoma 99.9% | UACC-62 melanoma 94.3% | SK-MEL-28 melanoma 109% | SK-MEL-2 melanoma 112% | EKVX NSCLC 95.3% | SN12C renal 97.2% | UO-31 renal 81.2% | TK-10 renal 106% | ACHN renal 101% | CAKI-1 renal 95.6% | A498 renal 105% | CCRF-CEM leukemia 88.6% | MOLT-4 leukemia 94.6%

COc1cc2nc(Cl)nc(Nc3cccc(C(=O)/C=C/c4ccc(Br)cc4)c3)c2cc1OC
inactive: HCT-15 colon 43.6% | HT29 colon 68.4% | SNB-75 CNS 76.6% | SNB-19 CNS 86.1% | U251 CNS 80% | PC-3 prostate 65.5% | SK-MEL-5 melanoma 91.6% | UACC-62 melanoma 81.5% | SK-MEL-28 melanoma 92.7% | SK-MEL-2 melanoma 92.4% | EKVX NSCLC 81.3% | SN12C renal 80.8% | UO-31 renal 60.8% | TK-10 renal 172% | ACHN renal 78.3% | CAKI-1 renal 72.8% | A498 renal 85.4% | CCRF-CEM leukemia 31.3% | MOLT-4 leukemia 37.1%

O=C1C(=O)c2ccccc2C(O)=C1CCCc1ccc(C2CCCCC2)cc1
inactive: HCT-15 colon 41.4% | HT29 colon 41.8% | SNB-75 CNS 54.9% | SNB-19 CNS 39.9% | U251 CNS 45.4% | PC-3 prostate 39.2% | SK-MEL-5 melanoma 20.6% | UACC-62 melanoma 47.9% | SK-MEL-28 melanoma 47.4% | SK-MEL-2 melanoma 104% | EKVX NSCLC 60.2% | SN12C renal 43.2% | UO-31 renal 75.9% | TK-10 renal 52.5% | ACHN renal 37% | CAKI-1 renal 19.7% | A498 renal 56.7% | MOLT-4 leukemia 29.2%
active: CCRF-CEM leukemia 9.07%

CC[C@H](CC[C@@H](C)[C@H]1CC[C@H]2[C@@H]3/C(=C/c4cccnc4)C(=O)C4=CC(=O)CC[C@]4(C)[C@H]3CC[C@]12C)C(C)C
inactive: HCT-15 colon 78.9% | HT29 colon 81.4% | SNB-75 CNS 110% | SNB-19 CNS 88.6% | PC-3 prostate 66.7% | SK-MEL-5 melanoma 79.8% | UACC-62 melanoma 76.6% | SK-MEL-28 melanoma 75.7% | SK-MEL-2 melanoma 103% | EKVX NSCLC 99% | SN12C renal 86.3% | UO-31 renal 65.4% | TK-10 renal 112% | ACHN renal 93.9% | CAKI-1 renal 77.9% | A498 renal 98.3% | CCRF-CEM leukemia 43.4% | MOLT-4 leukemia 67.5%
active: U251 CNS 0.689%

C#Cc1cccc(NC(=O)C2CCCN(C(=O)CCl)C2)c1 (stereo not given)
inactive: HCT-15 colon 25.2% [8.25 µM] | HT29 colon 83.9% [8.25 µM] | SNB-75 CNS 91.9% [8.25 µM] | SNB-19 CNS 85.7% [8.25 µM] | U251 CNS 72% [8.25 µM] | PC-3 prostate 96.2% [8.25 µM] | SK-MEL-5 melanoma 19.4% [8.25 µM] | UACC-62 melanoma 44.2% [8.25 µM] | SK-MEL-28 melanoma 102% [8.25 µM] | SK-MEL-2 melanoma 75.7% [8.25 µM] | EKVX NSCLC 95.7% [8.25 µM] | TK-10 renal 98.9% [8.25 µM] | CAKI-1 renal 33.8% [8.25 µM] | A498 renal 99.2% [8.25 µM]
active: SN12C renal 9.7% [8.25 µM] | UO-31 renal -56.7% [8.25 µM] | ACHN renal -96.3% [8.25 µM] | CCRF-CEM leukemia -25.9% [8.25 µM] | MOLT-4 leukemia -7.04% [8.25 µM]

CCOc1ccc(NC(=O)c2ccoc2COc2ccccc2)cc1
inactive: HCT-15 colon 101% | HT29 colon 107% | SNB-75 CNS 107% | SNB-19 CNS 95.3% | U251 CNS 99.4% | PC-3 prostate 95.7% | SK-MEL-5 melanoma 99.1% | UACC-62 melanoma 79.8% | SK-MEL-28 melanoma 101% | SK-MEL-2 melanoma 106% | EKVX NSCLC 96.1% | SN12C renal 99.1% | UO-31 renal 79.8% | TK-10 renal 101% | ACHN renal 106% | CAKI-1 renal 95.7% | A498 renal 108% | CCRF-CEM leukemia 95% | MOLT-4 leukemia 97%

CC1(C)CC[C@]2(C(=O)NCCNCCN)CC[C@]3(C)C(=CC[C@@H]4[C@@]5(C)CCC(=O)C(C)(C)[C@@H]5CC[C@]43C)[C@@H]2C1
active: HT29 colon -2.78% | U251 CNS -69.7% | UACC-62 melanoma -89.3% | CCRF-CEM leukemia -17.8% | MOLT-4 leukemia 3.49%
inactive: HCT-15 colon 27% | SNB-75 CNS 69.8% | SNB-19 CNS 56.1% | PC-3 prostate 40.9% | SK-MEL-5 melanoma 87.6% | SK-MEL-28 melanoma 38.6% | SK-MEL-2 melanoma 82.4% | EKVX NSCLC 94.8% | SN12C renal 14.2% | UO-31 renal 87.8% | TK-10 renal 127% | ACHN renal 12.2% | CAKI-1 renal 27.1% | A498 renal 81.5%

CC1(C)CC[C@]2(CO)CC[C@]3(C)C(=CC[C@@H]4[C@@]5(C)CC[C@H](NCO)C(C)(C)[C@@H]5CC[C@]43C)[C@@H]2C1
active: HCT-15 colon -76.1% | HT29 colon -43.2% | SNB-75 CNS -2.38% | U251 CNS -79.4% | PC-3 prostate 7.13% | SK-MEL-5 melanoma -2.6% | UACC-62 melanoma -73% | SK-MEL-2 melanoma -38% | SN12C renal -75.2% | UO-31 renal -58.9% | ACHN renal -69.2% | CAKI-1 renal -71.9% | CCRF-CEM leukemia 0.708% | MOLT-4 leukemia -19.7%
inactive: SNB-19 CNS 17.8% | SK-MEL-28 melanoma 60.8% | EKVX NSCLC 41% | TK-10 renal 100% | A498 renal 84.2%

COc1ccc(NC(=O)c2ccoc2COc2ccccc2)cc1
inactive: HCT-15 colon 89% | HT29 colon 107% | SNB-75 CNS 87.2% | SNB-19 CNS 89.6% | U251 CNS 96.1% | PC-3 prostate 91.3% | SK-MEL-5 melanoma 100% | UACC-62 melanoma 82.7% | SK-MEL-28 melanoma 94.6% | SK-MEL-2 melanoma 97.9% | EKVX NSCLC 94.7% | SN12C renal 94% | UO-31 renal 81.1% | TK-10 renal 109% | ACHN renal 98.3% | CAKI-1 renal 86.2% | A498 renal 99.7% | CCRF-CEM leukemia 87.7% | MOLT-4 leukemia 95.6%

COc1ccc(OC)c(-c2c(C#N)c(-c3ccco3)nc3c2c(-c2ccccc2)nn3-c2ccccc2)c1
inactive: HCT-15 colon 96.9% | HT29 colon 105% | SNB-75 CNS 84.5% | SNB-19 CNS 93.3% | U251 CNS 103% | PC-3 prostate 83.7% | SK-MEL-5 melanoma 97% | UACC-62 melanoma 76.6% | SK-MEL-28 melanoma 106% | SK-MEL-2 melanoma 99.4% | EKVX NSCLC 87.1% | SN12C renal 94.6% | UO-31 renal 84.1% | TK-10 renal 98% | ACHN renal 96.4% | CAKI-1 renal 82.3% | A498 renal 98.5% | CCRF-CEM leukemia 94.1% | MOLT-4 leukemia 96.3%
